This passage reports ETS1 binding intensity and RUNX1 binding intensity results from the supplement of paper PMC10681739.

In experiment [1] the target is T1, ETS1 (UniProt P14921).
T1 sequence: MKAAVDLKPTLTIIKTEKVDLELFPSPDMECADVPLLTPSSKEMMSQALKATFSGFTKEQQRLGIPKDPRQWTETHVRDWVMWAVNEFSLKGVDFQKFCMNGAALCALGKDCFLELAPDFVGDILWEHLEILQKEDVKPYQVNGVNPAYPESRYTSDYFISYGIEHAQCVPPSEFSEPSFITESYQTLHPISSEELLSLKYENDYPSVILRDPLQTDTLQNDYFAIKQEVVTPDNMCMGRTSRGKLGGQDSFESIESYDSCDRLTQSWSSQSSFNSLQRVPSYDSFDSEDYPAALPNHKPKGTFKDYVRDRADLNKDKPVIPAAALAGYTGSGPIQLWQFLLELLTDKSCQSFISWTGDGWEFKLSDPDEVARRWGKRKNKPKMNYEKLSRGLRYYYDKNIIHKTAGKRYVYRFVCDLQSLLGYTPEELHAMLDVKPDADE
Briefly: ETS1 binding intensity (PBM fluorescence), ETS1 alone (arbitrary fluorescence units); higher = stronger binding. As to conditions: ETS1 concentration 1 nM; RUNX1 concentration 0 nM.

The target of experiment [2] is RUNX1 (UniProt Q01196). Briefly: RUNX1 binding intensity (PBM fluorescence), RUNX1 alone (arbitrary fluorescence units); higher = stronger binding. As to conditions: RUNX1 concentration 2 nM; ETS1 concentration 0 nM. As to the method: (§1)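 Cooperative gcPBM on 36-bp genomic probes with neighbouring ETS1 and RUNX1 sites. Recombinant human RUNX1 (2 nM) was incubated alone or with ETS1 (25 nM) and detected with anti-RUNX1 antibody plus Alexa488 secondary. Values are medians over 4 replicate spots; the RUNX1+ETS1 data were normalised to the RUNX1-only data. The probes sit in constant array flanks that are not printed.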
Sequence of RUNX1 (Q01196 whole entry): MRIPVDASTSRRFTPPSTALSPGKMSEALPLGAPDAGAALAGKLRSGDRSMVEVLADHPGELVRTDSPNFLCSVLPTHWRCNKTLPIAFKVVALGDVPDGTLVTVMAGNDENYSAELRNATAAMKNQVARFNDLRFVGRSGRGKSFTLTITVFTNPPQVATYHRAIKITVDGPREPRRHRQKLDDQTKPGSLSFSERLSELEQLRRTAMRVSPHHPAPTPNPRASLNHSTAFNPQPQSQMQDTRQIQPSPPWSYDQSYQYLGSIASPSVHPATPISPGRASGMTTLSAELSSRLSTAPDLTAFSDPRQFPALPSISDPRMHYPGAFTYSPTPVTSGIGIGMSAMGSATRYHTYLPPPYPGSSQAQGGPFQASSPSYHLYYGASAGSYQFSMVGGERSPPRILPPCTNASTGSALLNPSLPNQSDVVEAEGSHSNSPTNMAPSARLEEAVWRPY

For experiment [3], the target named is T1, ETS1. Briefly: ETS1 binding intensity (PBM fluorescence) in presence of RUNX1, normalised to ETS1-only experiment (arbitrary fluorescence units); higher = stronger binding. As to conditions: ETS1 concentration 1 nM; RUNX1 concentration 25 nM.
For experiment [4], the target named is RUNX1 (UniProt Q01196). The experiment in a line: RUNX1 binding intensity (PBM fluorescence) in presence of ETS1, normalised to RUNX1-only experiment (arbitrary fluorescence units); higher = stronger binding. As to conditions: RUNX1 concentration 2 nM; ETS1 concentration 25 nM. How it is done:
as §1
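For RUNX1 binding intensity (PBM fluorescence) in presence of ETS1, normalised to RUNX1-only experiment in this document: Full-length recombinant human ETS1 or RUNX1 bound to double-stranded 36-bp genomic probes on microarrays, detected by protein-specific primary antibody and Alexa488 secondary, spot fluorescence as median of four replicate spots.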
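For RUNX1 binding intensity (PBM fluorescence), RUNX1 alone in this document: Full-length recombinant human RUNX1 bound to double-stranded 36-bp genomic probes on a high-density microarray, scored as Alexa488 fluorescence per spot via anti-RUNX1 antibody, median of four replicate spots.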

AGAAGGCGCCGGAAGTGGTCCCGCAGAGGCGGGGTG: the ETS1 binding intensity was 8990 in experiment [1] and 14100 in experiment [3]. For the same sequence, the values for the RUNX1 binding intensity in experiment [2] and in experiment [4] were 725 and 2500, respectively.

Consider TAGACTAACAGGGGAGGAAGTGGGTTGCAAGCCGTG, for which the ETS1 binding intensity came out at 2030 in experiment [1] and 2740 in experiment [3]. Moreover, the RUNX1 binding intensity in experiment [2] is 683; in experiment [4] it was 868.

Regarding TTCTTCCCCCTTCCGGTCGCTGAGTGGTTGAGGCCG, the ETS1 binding intensity is 4140 in experiment [1] and 3610 in experiment [3]. For the same sequence, the results for the RUNX1 binding intensity in experiment [2] and in experiment [4] were 898 and 2500, respectively.

In the case of ATCACTTGTTTCCGCCAGCAAACCACAGGTCCCCAG, the ETS1 binding intensity in experiment [1] is 417; in experiment [3], 811. Also, the RUNX1 binding intensity in experiment [2] came out at 1550; in experiment [4], 3750.

With TACCTACAGGAAATGAGACACACCGCAGGCCGATCC, the figures for the ETS1 binding intensity in experiment [1] and in experiment [3] were 2130 and 7670, respectively. In addition, the RUNX1 binding intensity in experiment [2] turned out to be 868; in experiment [4], 1770.

On to GATGGGCGAGTCAGGAAACCACAGCTCTGAGGGTGG, for which the ETS1 binding intensity in experiment [1] is 607; in experiment [3], 1190. Moreover, the RUNX1 binding intensity in experiment [2] was 950; in experiment [4], 1300.

As to GCTCCCTGGACAGGATGTGGTGCCGAGTAAACAGCT, the ETS1 binding intensity in experiment [1] is 4470; in experiment [3] it was 5380. In addition, the figures for the RUNX1 binding intensity in experiment [2] and in experiment [4] were 645 and 1410, respectively.

For the sequence TAAGCAGGGAATAGAGGAAGTGGTTTTGTCTCAGGC, the results for the ETS1 binding intensity in experiment [1] and in experiment [3] were 3270 and 7880, respectively. For the same sequence, the results for the RUNX1 binding intensity in experiment [2] and in experiment [4] were 779 and 1780, respectively.

As for ACACCGGAAGCCCAACAGCATGCCGAGTAACCACCC, the ETS1 binding intensity in experiment [1] was 1120; in experiment [3], 1170. Further, the RUNX1 binding intensity in experiment [2] came out at 864; in experiment [4], 1310.

Consider ATCTTCAGGAAGCGGTATCAACCTGAAAACCACCAC, for which the ETS1 binding intensity in experiment [1] came to 561; in experiment [3] it was 870. Besides, the RUNX1 binding intensity came to 772 in experiment [2] and 1250 in experiment [4].

In the case of AGGCCGCCTACAGGATGTTGGAAACCACAGGGCCCG, the figures for the ETS1 binding intensity in experiment [1] and in experiment [3] were 2910 and 29100, respectively. Besides, the results for the RUNX1 binding intensity in experiment [2] and in experiment [4] were 765 and 2660, respectively.

In the case of CGTGTGGGAGGCCGGAAGTTGCGGCTTCATTACTCG, the ETS1 binding intensity worked out at 20400 in experiment [1] and 51000 in experiment [3]. Also, the RUNX1 binding intensity in experiment [2] stood at 845; in experiment [4] it was 2710.

As to GACATCCAGGAAGTGGTGAGAAACCACGTGTGTGTT, the values for the ETS1 binding intensity in experiment [1] and in experiment [3] were 1630 and 4150, respectively. The values for the RUNX1 binding intensity in experiment [2] and in experiment [4] were 747 and 3070, respectively.

Take AGAGCAACAGGATGCAAATAACCACAAGCAAGAATA: the ETS1 binding intensity in experiment [1] came out at 920; in experiment [3] it was 4180. Moreover, the RUNX1 binding intensity in experiment [2] amounted to 1160; in experiment [4], 3320.

Turning to GAAATCCATCACGGATGTGGGCTTTTTGCTCTCATT, the ETS1 binding intensity in experiment [1] amounted to 1490; in experiment [3] it was 1620. Besides, the RUNX1 binding intensity in experiment [2] amounted to 760; in experiment [4], 1010.

For GGGGCAGCTTCCGGCAGGAGAGCCCGCATTCCCGGC, the ETS1 binding intensity in experiment [1] came to 903; in experiment [3], 771. Also, the RUNX1 binding intensity in experiment [2] turned out to be 1460; in experiment [4] it was 2470.

For GTTTCATGTTAAGTAGGATGTGGTCAGTTAGCTTCG, the ETS1 binding intensity in experiment [1] was 851; in experiment [3] it was 5410. In addition, the RUNX1 binding intensity amounted to 1120 in experiment [2] and 1290 in experiment [4].

For the sequence GAAGCGCTGGGCGGAAGTGGCTGTGGCTTTGCCCTT, the ETS1 binding intensity worked out at 9200 in experiment [1] and 14300 in experiment [3]. Also, the results for the RUNX1 binding intensity in experiment [2] and in experiment [4] were 735 and 1620, respectively.

With GACCGAGAGGAAGCAGCAAGGATCCTGCGGTTCCAG, the ETS1 binding intensity in experiment [1] was 505; in experiment [3], 1990. Besides, the RUNX1 binding intensity was 821 in experiment [2] and 875 in experiment [4].

GAAGAGGGTGGAGAAGGAAGTGGTCACACCACTTGC: the ETS1 binding intensity in experiment [1] is 1140; in experiment [3] it was 2380. Further, the values for the RUNX1 binding intensity in experiment [2] and in experiment [4] were 675 and 929, respectively.

With TGGTTCCACCGACCGGAAGGGCCACAAGGATCCCCG, the ETS1 binding intensity in experiment [1] was 5280; in experiment [3] it was 5560. In addition, the RUNX1 binding intensity in experiment [2] came to 659; in experiment [4], 1250.

As for TGTGTCACTTCCCTATCTGTTGCGGTTGTTCACTCC, the results for the ETS1 binding intensity in experiment [1] and in experiment [3] were 409 and 841, respectively. The RUNX1 binding intensity in experiment [2] was 1340; in experiment [4], 2930.

For GGCCGTTCTTCCGCCTGCAGGGTGGTCAGCGGAGGT, the ETS1 binding intensity is 571 in experiment [1] and 446 in experiment [3]. For the same sequence, the values for the RUNX1 binding intensity in experiment [2] and in experiment [4] were 712 and 1010, respectively.

Turning to AGCGTTGTCTTCCGGCCTCAACCACTCAGCGACCGG, the ETS1 binding intensity in experiment [1] turned out to be 14400; in experiment [3] it was 10600. The RUNX1 binding intensity in experiment [2] was determined as 751; in experiment [4] it was 1760.

On to AGGCGGCAGGAAATGACCCCATCCCGCAGCCTGGGC, for which the results for the ETS1 binding intensity in experiment [1] and in experiment [3] were 2480 and 5190, respectively. The RUNX1 binding intensity in experiment [2] was 806; in experiment [4] it was 2040.
